TDP1 block: inhibitors of human tyrosyl-DNA phosphodiesterase TDP1 | 0.28% of 350,000 active | Q9NUW8 | Potency, µM (top dose mostly 130 µM), inactives show at the highest dose activity change, negative = inhibition, actives largely listed as inhibitors | recombinant TDP1, AlphaScreen DNA substrate cleavage; further: on the % scale 0 is the no-effect control and ±100 the full control effect; nearly all actives have a fitted effect of over 40% in size
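Recombinant human Tdp1 (E. coli-expressed, 1 nM final) preincubated with compounds 15 min at room temperature, then 5'-biotin/3'-phosphotyrosine-FITC DNA substrate (15 nM final) added for 5 min. AlphaScreen beads (10 ug/ml final) added 10 min; cleavage lowers signal.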
TDP1 cell CPT: DT40-hTDP1 cell growth loss with CPT; chicken DT40 Tdp1-/-;hTDP1 cells + 20 nM CPT, ATP luminescence, 48 h; Potency, µM (doses to about 46.2 µM), for the others: at the highest dose activity change, negative = growth inhibition, most hits filed as inhibitors; 12% of 420,000 active; AID 686979; further: on the % scale 0 is the no-effect control and ±100 the full control effect; nearly all actives have a fitted effect of over 55% in size
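Chicken DT40 Tdp1-/- cells complemented with human TDP1, 400 cells/well, exposed to compounds plus 20 nM camptothecin for at least 48 h at 37 C; viability read as ATP content by CellTiter-Glo luminescence.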
TDP1 cell noCPT: qHTS for Inhibitors of human tyrosyl-DNA phosphodiesterase 1 (TDP1): qHTS in cells in absence of CPT; DT40 Tdp1-/- hTDP1 cells, no CPT, ATP luminescence, 48 h; Potency, µM (series often up to 46.2 µM), without a hit: top-dose activity change, negative = growth inhibition, hits mostly inhibitors; 15% of 420,000 active; further: on the % scale 0 is the no-effect control and ±100 the full control effect; nearly all actives have a fitted effect of over 55% in size
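DT40 Tdp1-/-;hTDP1 cells, no CPT (DMSO vehicle only), 400 cells/well; compounds pin-transferred; ≥48 hr, 37 °C; CellTiter-Glo 30 min RT dark, luminescence read.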
ClpP mod: qHTS Assay for Activators of ClpP; ATP-dependent Clp protease proteolytic subunit (Bacillus subtilis (strain 168)), P80244; purified B. subtilis ClpP, FRET peptide cleavage, 20 min; Potency, µM (series often up to 57.5 µM), without a hit: at the highest dose activity change, negative = active; 1.9% of 340,000 active; active means well fitted falling curve with a large enough effect; inconclusive means small, poorly fitted or top-dose-only effect; inactive means no such curve, though single readings can be large or run the other way; further: the source files actives as falling curves though it sought activators and does not explain the sign; nearly all actives have a fitted effect of over 65% in size
Target sequence (P80244 whole entry, looked up): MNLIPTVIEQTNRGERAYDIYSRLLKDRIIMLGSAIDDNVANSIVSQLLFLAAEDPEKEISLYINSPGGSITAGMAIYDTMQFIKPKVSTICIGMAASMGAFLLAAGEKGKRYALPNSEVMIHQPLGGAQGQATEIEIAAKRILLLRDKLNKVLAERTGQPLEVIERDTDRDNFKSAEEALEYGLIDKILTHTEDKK
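Buffer: 100 mM Tris/HCl pH8, 100 mM KCl, 0.05% low protease BSA, 2.5% glycerol, 0.01% Tween-20. ClpP 10 microg/mL final; 20 min RT; delta FRET normalized to ADEP and DMSO controls.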
Active calls of the source: *. Shown are actives, neighbours in structure and some others; about 17% of the full set was active somewhere. Unless noted, the call rests on the fitted dose curve; in most records, active means well fitted curve in the direction sought with a large enough effect; inconclusive means small, poorly fitted or top-dose-only effect, or another doubt; inactive means no such curve, though single readings can be large; an effect the other way counts as inactive or inconclusive. Potency means the concentration at half of the fitted maximal effect.

For CCCCC(=O)N1CCN(c2nc3ccc(Cl)cc3s2)CC1 the results were TDP1 block 0%, TDP1 cell CPT 16µM*, TDP1 cell noCPT inconclusive and ClpP mod 0%.
`Cc1nc(SCC(=O)NC(C)c2ccccc2)c2oc3ccccc3c2n1` (stereo not drawn) gave TDP1 block 6%, TDP1 cell CPT 16µM*, TDP1 cell noCPT 21µM* and ClpP mod -1%.
`COCCCNC(=O)c1ccc(Cn2c(=O)c3ccccc3n(CC(N)=O)c2=O)cc1` gave TDP1 block -2%, TDP1 cell CPT inconclusive, TDP1 cell noCPT inconclusive and ClpP mod -23%.
For Cc1ccc(S(=O)(=O)c2nnn3c2nc(NCc2ccc(F)cc2)c2sccc23)cc1C the results were TDP1 block -3%, TDP1 cell CPT inconclusive, TDP1 cell noCPT inconclusive and ClpP mod 28µM*.
CCOC(=O)Cc1csc(N/C(=N/S(=O)(=O)c2ccc(Cl)cc2)c2ccccc2)n1 was read as TDP1 block -2%, TDP1 cell CPT inconclusive, TDP1 cell noCPT 29µM* and ClpP mod 1%.
`NC1=CC(=O)C(=O)c2ccccc21` gave TDP1 cell CPT 23µM*, TDP1 cell noCPT 16µM* and ClpP mod 0%.
Screening COc1ccc(C(CNC(=O)C(=O)Nc2ccc3c(c2)OCCO3)N2CCN(C)CC2)cc1 (stereo not drawn) returned TDP1 block 0%, TDP1 cell CPT -7%, TDP1 cell noCPT -20% and ClpP mod 1%.
Screening CCn1c(C)nc2cc(C(=O)N/N=C(\C)c3ccccc3O)ccc21 returned TDP1 block 0%, TDP1 cell CPT 3.7µM* and TDP1 cell noCPT 2.9µM*.
COc1cc2oc(=O)cc(CN3CCN(C(C)=O)CC3)c2cc1Cl was read as TDP1 cell CPT -21%, TDP1 cell noCPT -3% and ClpP mod inconclusive.
CCc1ccc(-c2cc(C)no2)cc1S(=O)(=O)N1CCN(c2ccccc2F)CC1 was read as TDP1 block 0%, TDP1 cell CPT inconclusive, TDP1 cell noCPT -10% and ClpP mod 2%.
O=C(COC(=O)COc1cccc(C(F)(F)F)c1)NC(=O)NC1CCCCC1 was read as TDP1 cell CPT -9%, TDP1 cell noCPT inconclusive and ClpP mod 1%.
Screening CC1(C)C(=O)OC(c2ccccc2)C(C)(C)C1=O (stereo not drawn) returned TDP1 cell CPT 4%, TDP1 cell noCPT -14% and ClpP mod -3%.
COc1ccccc1C(=O)Nc1nnc(-c2ccc3c(c2)CCCC3)o1 was read as TDP1 block 11%, TDP1 cell CPT inconclusive, TDP1 cell noCPT 23µM* and ClpP mod 9%.
For COc1ccc(/C(N)=N/OC(=O)CN(C)S(=O)(=O)c2ccc(C)cc2)cc1 the results were TDP1 block 0%, TDP1 cell CPT inconclusive, TDP1 cell noCPT inconclusive and ClpP mod -2%.
Screening COc1ccc(N=C2C(=Nc3ccc(OC)cc3)N(c3ccc(N(C)C)cc3)C(=S)N2c2ccc(OC)cc2)cc1 returned TDP1 block 8%, TDP1 cell CPT 0.65µM*, TDP1 cell noCPT 1µM* and ClpP mod 0%.
Screening COc1cccc(CNC(=O)c2ccc(CNS(=O)(=O)c3ccc(C)cc3)cc2)c1 returned TDP1 block 5%, TDP1 cell CPT inconclusive, TDP1 cell noCPT inconclusive and ClpP mod 1%.
For COc1cc(O)cc2c1[C@@H]1Oc3c(ccc(O)c3CC=C(C)C)[C@@H]1CO2 the results were TDP1 cell CPT 18µM*, TDP1 cell noCPT 23µM* and ClpP mod -1%.
CC(=O)Nc1ccc(Nc2cc(C)nc3ccccc23)cc1 was read as TDP1 cell CPT 18% and TDP1 cell noCPT -6%.
Screening CN(C)c1ccc(-c2csc(C(O)c3cccc(Cl)c3)n2)cc1 (stereo not drawn) returned TDP1 cell CPT 21µM*, TDP1 cell noCPT 21µM* and ClpP mod -1%.
O=C(CSCc1ccccc1)N/N=C/c1ccc(OCC(=O)N2CCCCC2)cc1 was read as TDP1 block 7%, TDP1 cell CPT -6%, TDP1 cell noCPT -26% and ClpP mod -1%.
Screening CCC(=O)N[C@@H]1c2ccccc2C2(CCN(Cc3ccccn3)CC2)[C@H]1OC returned TDP1 cell CPT 6% and TDP1 cell noCPT -6%.
For COc1cccc2ccc(CC(O)(c3ccccc3)c3ccccc3)nc12 the results were TDP1 cell CPT inconclusive, TDP1 cell noCPT 26µM* and ClpP mod -12%.
For O=C(Nc1nnc(-c2ccco2)o1)c1ccc(Cl)cc1 the results were TDP1 block 10%, TDP1 cell CPT inconclusive and TDP1 cell noCPT 13µM*.
Screening CCCCC(NC(C)=O)c1nc2ccccc2n1CCC (stereo not drawn) returned TDP1 block 7%, TDP1 cell CPT inconclusive, TDP1 cell noCPT 5.8µM* and ClpP mod -2%.
Cc1ccc(C(=O)NNC(=O)COc2ccc(Cl)cc2C)o1 was read as TDP1 block 0%, TDP1 cell CPT inconclusive, TDP1 cell noCPT inconclusive and ClpP mod 0%.
Screening COc1cccc(C(=O)OCCN2CCOCC2)c1 returned TDP1 block -8%, TDP1 cell CPT -13%, TDP1 cell noCPT -7% and ClpP mod 1%.
For CC1(C(=O)NS(=O)(=O)c2ccc(C#N)cc2)CCN1C(=O)Cc1ccccc1Cl (stereo not drawn) the results were TDP1 cell CPT -15%, TDP1 cell noCPT -3% and ClpP mod 0%.
`Cc1[nH]c2ccccc2c1SCCNC(=O)c1ccc(S(=O)(=O)N2CCCC2)cc1` gave TDP1 block 4%, TDP1 cell CPT -29%, TDP1 cell noCPT inconclusive and ClpP mod -2%.
Screening Cc1cccc(NC(=O)c2nc[nH]c2C(=O)Nc2cc(Br)ccc2F)c1 returned TDP1 cell CPT 13µM*, TDP1 cell noCPT 8.2µM* and ClpP mod -8%.
Screening COc1ccccc1NC(=O)C1=C(C)Nc2c(C(=O)Nc3ccc(F)cc3)cnn2C1c1ccc(Cl)cc1 (stereo not drawn) returned TDP1 block 3%, TDP1 cell CPT 13µM*, TDP1 cell noCPT inconclusive and ClpP mod 28µM*.
COc1cccc(N/C(SCc2ccccc2F)=C(/C#N)C(=O)NCc2cccs2)c1 was read as TDP1 block 0%, TDP1 cell CPT inconclusive, TDP1 cell noCPT inconclusive and ClpP mod -3%.
Screening CCCCn1c(=O)[nH]c(=O)c2c1nc(-c1ccsc1)n2Cc1ccccc1 returned TDP1 block 2%, TDP1 cell CPT inconclusive, TDP1 cell noCPT 29µM* and ClpP mod -30%.
O=C(c1ccccn1)N1CCCC(N2CCN(c3cccc(C(F)(F)F)c3)CC2)C1 (stereo not drawn) was read as TDP1 block 1%, TDP1 cell CPT inconclusive and TDP1 cell noCPT 15µM*.
